Results: the supplement of paper PMC9950053
Structures can show the parent of a compound that is named as a salt.

tested on: Danio rerio larvae (5 dpf); assay: 1-h baseline activity (% time moving, periods 1-6) minus DMSO control (percentage points); higher = more locomotor activity than DMSO larvae; conditions: 10 µM; exposure time: 3 h pre-incubation + 3 h imaging
Procedure: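 Wild-type 5 dpf zebrafish larvae (n=48 per drug, 96-well plates, 28.5 °C) were exposed to Tocris FDA-approved library compounds at 10 µM (0.1% DMSO) for 3 h before and 3 h during imaging. Images were taken every 6 s during visual (moving coloured lines) and acoustic stimuli, and larvae were tracked with the DeepLabCut-based Z-LaP Tracker. Each behavioural measure is the treated-group mean minus the DMSO vehicle control mean (n=844), in percentage points. This mapping covers compounds with 4-character plate codes.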

Which 1-h baseline activity does the source give for COCCCOc1cc(C[C@@H](C[C@H](N)[C@@H](O)C[C@H](C(=O)NCC(C)(C)C(N)=O)C(C)C)C(C)C)ccc1OC [Aliskiren hemifumarate] here?
The 1-h baseline activity was -5.54.

Which 1-h baseline activity does the source give for Cc1ccc(-c2cc(C(F)(F)F)nn2-c2ccc(S(N)(=O)=O)cc2)cc1 [Celecoxib] here?
The 1-h baseline activity was -5.62.

For O=c1[nH]c(=O)n([C@H]2C[C@H](O)[C@@H](CO)O2)cc1C(F)(F)F [Trifluorothymidine], which 1-h baseline activity is on record?
Its 1-h baseline activity is 0.518.

With COC(=O)C1=C(C)NC(C)=C(C(=O)OC(C)C)C1c1cccc2nonc12 (stereo not given) [Isradipine] as the compound, how does the 1-h baseline activity read?
Its 1-h baseline activity is -3.08.

O=C(c1ccc(OCCN2CCCCC2)cc1)c1c(-c2ccc(O)cc2)sc2cc(O)ccc12 [Raloxifene hydrochloride] was tested. Which 1-h baseline activity did it give?
Its 1-h baseline activity is -7.31.

Cc1ccc(NC(=O)c2ccc(CN3CCN(C)CC3)cc2)cc1Nc1nccc(-c2cccnc2)n1 [Imatinib mesylate] was tested. Which 1-h baseline activity did it give?
The 1-h baseline activity was -13.5.

Which 1-h baseline activity does the source give for COc1ccccc1OCCNCC(O)COc1cccc2[nH]c3ccccc3c12 (stereo not given) [Carvedilol] here?
The 1-h baseline activity was -12.4.

COc1c(C)c2c(c(O)c1C/C=C(\C)CCC(=O)O)C(=O)OC2 [Mycophenolic acid] was tested. Which 1-h baseline activity did it give?
The 1-h baseline activity was 1.89.

NC(=O)N1c2ccccc2C=Cc2ccccc21 [Carbamazepine] was tested. Which 1-h baseline activity did it give?
The 1-h baseline activity was -4.18.

Which 1-h baseline activity does the source give for C[C@]12CC[C@@H]3c4ccc(O)cc4C[C@@H](CCCCCCCCC[S+]([O-])CCCC(F)(F)C(F)(F)F)[C@H]3[C@@H]1CC[C@@H]2O (stereo not given in full) here?
Its 1-h baseline activity is 8.32.

For CC(C)c1nc(N(C)S(C)(=O)=O)nc(-c2ccc(F)cc2)c1/C=C/[C@@H](O)C[C@@H](O)CC(=O)O [Rosuvastatin calcium], which 1-h baseline activity is on record?
Its 1-h baseline activity is 2.58.

For CC(C)(C#N)c1cc(Cn2cncn2)cc(C(C)(C)C#N)c1 [Anastrozole], which 1-h baseline activity is on record?
Its 1-h baseline activity is 1.59.

With CN1CCC[C@@H]1Cc1c[nH]c2ccc(CCS(=O)(=O)c3ccccc3)cc12 [Eletriptan hydrobromide] as the compound, how does the 1-h baseline activity read?
Its 1-h baseline activity is 2.42.

How did the 1-h baseline activity turn out when Nc1nc2c(ncn2COCCO)c(=O)[nH]1 [Acyclovir] was run?
The 1-h baseline activity was -2.63.

Which 1-h baseline activity does the source give for C[C@H]1C[C@@H]2[C@H]([C@@H](O)C[C@@]3(C)[C@H]2CC[C@]3(O)C(=O)CO)[C@@]2(C)C=CC(=O)C=C12 [Methylprednisolone] here?
The 1-h baseline activity was -0.716.

For CCCCC(=O)N(Cc1ccc(-c2ccccc2-c2nnn[nH]2)cc1)[C@H](C(=O)O)C(C)C [Valsartan], which 1-h baseline activity is on record?
Its 1-h baseline activity is 3.3.

Which 1-h baseline activity does the source give for Cc1cn([C@H]2C=C[C@@H](CO)O2)c(=O)[nH]c1=O [Stavudine] here?
The 1-h baseline activity was -7.04.

How did the 1-h baseline activity turn out when Nc1cccc2c1CN(C1CCC(=O)NC1=O)C2=O (stereo not given) [Lenalidomide] was run?
Its 1-h baseline activity is -7.06.

CCOc1ccccc1OCCN[C@H](C)Cc1ccc(OC)c(S(N)(=O)=O)c1 [Tamsulosin hydrochloride] was tested. Which 1-h baseline activity did it give?
Its 1-h baseline activity is 3.66.

Which 1-h baseline activity does the source give for Clc1ccccc1C(c1ccccc1)(c1ccccc1)n1ccnc1 [Clotrimazole] here?
Its 1-h baseline activity is -22.9.

How did the 1-h baseline activity turn out when COc1ccc(Cl)cc1C(=O)NCCc1ccc(S(=O)(=O)NC(=O)NC2CCCCC2)cc1 [Glibenclamide] was run?
Its 1-h baseline activity is -0.0251.

For CCOc1cc(CC(=O)N[C@@H](CC(C)C)c2ccccc2N2CCCCC2)ccc1C(=O)O [Repaglinide], which 1-h baseline activity is on record?
Its 1-h baseline activity is 4.99.

C/C(O)=C(\C#N)C(=O)Nc1ccc(C(F)(F)F)cc1 [Teriflunomide] was tested. Which 1-h baseline activity did it give?
Its 1-h baseline activity is -8.94.

For CC(=O)Oc1ccccc1C(=O)O [Aspirin], which 1-h baseline activity is on record?
Its 1-h baseline activity is -0.776.

CC#C[C@]1(O)CC[C@H]2[C@@H]3CCC4=CC(=O)CCC4=C3[C@@H](c3ccc(N(C)C)cc3)C[C@@]21C [Mifepristone] was tested. Which 1-h baseline activity did it give?
Its 1-h baseline activity is -3.83.

With CC(=O)NC[C@H]1CN(c2ccc(N3CCOCC3)c(F)c2)C(=O)O1 [Linezolid] as the compound, how does the 1-h baseline activity read?
Its 1-h baseline activity is 3.05.

Which 1-h baseline activity does the source give for CC(C)c1ccc2oc3nc(N)c(C(=O)O)cc3c(=O)c2c1 [Amlexanox] here?
Its 1-h baseline activity is 5.8.

Which 1-h baseline activity does the source give for CC(C)(C(=O)c1cccnc1)c1cccnc1 [Metyrapone] here?
Its 1-h baseline activity is -9.17.

CC(C)C(=O)OCC(=O)[C@@]12O[C@H](C3CCCCC3)O[C@@H]1C[C@H]1[C@@H]3CCC4=CC(=O)C=C[C@]4(C)[C@H]3[C@@H](O)C[C@@]12C [Ciclesonide] was tested. Which 1-h baseline activity did it give?
Its 1-h baseline activity is -10.2.

Which 1-h baseline activity does the source give for CC/C(=C(\c1ccccc1)c1ccc(OCCN(C)C)cc1)c1ccccc1 [Tamoxifen citrate] here?
Its 1-h baseline activity is 26.3.

For COc1cc2ncnc(Nc3ccc(F)c(Cl)c3)c2cc1OCCCN1CCOCC1 [Iressa], which 1-h baseline activity is on record?
The 1-h baseline activity was -6.95.

CN(CCOc1ccc(CC2SC(=O)NC2=O)cc1)c1ccccn1 (stereo not given) [Rosiglitazone] was tested. Which 1-h baseline activity did it give?
Its 1-h baseline activity is -1.36.

NS(=O)(=O)c1cc(C(=O)O)c(NCc2ccco2)cc1Cl [Furosemide] was tested. Which 1-h baseline activity did it give?
Its 1-h baseline activity is 5.77.

Which 1-h baseline activity does the source give for CC(c1cc2ccccc2s1)N(O)C(N)=O (stereo not given) [Zileuton] here?
The 1-h baseline activity was -1.65.

Which 1-h baseline activity does the source give for CCCCC1=NC2(CCCC2)C(=O)N1Cc1ccc(-c2ccccc2-c2nnn[nH]2)cc1 [Irbesartan] here?
The 1-h baseline activity was 1.48.

How did the 1-h baseline activity turn out when CC(C)N(CCCCOCC(=O)NS(C)(=O)=O)c1cnc(-c2ccccc2)c(-c2ccccc2)n1 [Selexipag] was run?
The 1-h baseline activity was 1.65.

With O=C(O[C@@H]1C[C@@H]2C[C@H]3C[C@H](C1)N2CC3=O)c1c[nH]c2ccccc12 [Dolasetron mesylate] as the compound, how does the 1-h baseline activity read?
Its 1-h baseline activity is -3.58.

Which 1-h baseline activity does the source give for COc1ccc(-c2ccc3cc(C(=O)O)ccc3c2)cc1C12CC3CC(CC(C3)C1)C2 [Adapalene] here?
Its 1-h baseline activity is -1.21.

How did the 1-h baseline activity turn out when OCCOCCN1CCN(C2=Nc3ccccc3Sc3ccccc32)CC1 [Quetiapine hemifumarate] was run?
The 1-h baseline activity was 9.62.

Which 1-h baseline activity does the source give for CC1CNc2c(cccc2S(=O)(=O)N[C@@H](CCCNC(=N)N)C(=O)N2CC[C@@H](C)C[C@@H]2C(=O)O)C1 (stereo not given in full) [Argatroban] here?
The 1-h baseline activity was 3.52.
